The whole screen tested about 320,000 compounds, of which about 22,000 (6.9%) were called active. A call without a number means that no potency is given here. Roughly 27% stayed inconclusive and do not appear here. Calls come from the whole dose curve; as a rule, active = well fitted inhibition curve with a large enough effect; inconclusive = small, poorly fitted or top-dose-only effect, or another doubt; inactive = no such curve, though single readings can be large or run the other way. The full list was thinned out, with actives kept by preference.
Assay: Primary qHTS for delayed death inhibitors of the malarial parasite plastid, 96 hour incubation
Conditions: P. falciparum luciferase reporter growth; series mostly up to 28.7 µM
Summary of the method: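 Infected RBCs, 2% Hct / 0.05% parasitemia final; luciferase-reporter P. falciparum; cpd 96 h, 37 C, 5% CO2; luciferase detection reagent; luminescence.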
For `C=CCOc1ccc(/C=C/C(=O)OCC(=O)NC2CCCCCC2)cc1`, the Potency was “inactive”.
With `Cc1ccccc1Nc1c([N+](=O)[O-])ccc2nonc12` the Potency was “inactive”.
With `Cc1cc(-c2nnc(SCC(=O)Nc3ccc(S(N)(=O)=O)cc3)n2N)n[nH]1` the Potency was “inactive”.
In the case of `COc1ccc(NC(=O)CN(C)C(=O)Cc2coc3cc(C)c(C)cc23)cc1`, the Potency is reported as “inactive”.
With `COc1cccc(OC)c1C(=O)Nc1ccc2c(c1)n(C)c(=O)n2C` the Potency was “inactive”.
With `O=C(NCc1ccc(F)cc1)C1CCC(CNc2c(N3CCOCC3)c(=O)c2=O)CC1` (stereo not given) the Potency was “inactive”.
With `Cc1nc(NC(=O)c2ccc3c(c2)OCCO3)ccc1Br` the Potency was “inactive”.
With `CC(OC(=O)CCCc1c[nH]c2ccccc12)C(=O)Nc1ccc(S(N)(=O)=O)cc1` (stereo not given) the Potency was “inactive”.
In the case of `Cc1cccc(C)c1NC(=O)N1CC(C)OC(C)C1` (stereo not given), the Potency is reported as “inactive”.
With `Cc1cc(NC(=O)CSc2nc(=O)cc(N)n2-c2ccc(F)cc2)no1` the Potency was “inactive”.
In the case of `O=C(COC(=O)c1ccc(N2CCCC2=O)cc1)c1ccc(OC(F)F)cc1`, the Potency is reported as “inactive”.
For `COC(=O)C1=C(c2ccc(C(C)=O)cc2)C[C@@H]2CC[C@H]1N2C(=O)NCCNC(C)=O`, the Potency was “inactive”.
With `CCC1(c2ccccc2)NC(=O)N(CC(=O)c2ccc3c(c2)OCO3)C1=O` (stereo not given) the Potency was “inactive”.
In the case of `COC(=O)C1=C(C)NC(=O)CC1c1ccccc1OC` (stereo not given), the Potency is reported as “inactive”.
In the case of `CCOc1ccccc1OCCCNCc1ccccc1`, the Potency is reported as “inactive”.
For `Cc1cccc(-c2noc(CCC(=O)NC3CCCC3)n2)c1`, the Potency was “inactive”.
For `Cc1nc2nc(C)c(CCC(=O)N3CCC4(CC3)OCCO4)c(C)n2n1`, the Potency was 11.7 µM (active).
For `Cc1c(C=O)n(C)n(-c2ccccc2)c1=O`, the Potency was “inactive”.
In the case of `COc1ccc(N=Nc2ccc(O)c(P(=O)(c3ccccc3)c3ccccc3)c2)cc1`, the Potency is reported as “inactive”.
In the case of `COc1ccc(N2C(=O)NC(NS(=O)(=O)c3ccc(Cl)cc3)(C(F)(F)F)C2=O)cc1` (stereo not given), the Potency is reported as “inactive”.
In the case of `CCCOC1CCCN(C(=O)c2cc(COc3cncc(Cl)c3)on2)C1` (stereo not given), the Potency is reported as “inactive”.
With `Cc1ccc(S(=O)(=O)c2c[nH]c3ccc(C)cc3c2=O)cc1` the Potency was “inactive”.
For `CCOC(=O)C(C)N(c1ccccc1Cl)S(C)(=O)=O` (stereo not given), the Potency was “inactive”.
With `O=C(Nc1ccccc1)C1CC(=O)n2c(nc3ccccc32)N1` (stereo not given) the Potency was “inactive”.
With `COc1ccccc1C(=O)NCCn1cc(SCC(=O)NCc2ccco2)c2ccccc21` the Potency was “inactive”.
For `O=C(Nc1ccccc1)N1CCN(C(=O)Nc2ccccc2)CC1`, the Potency was “inactive”.
With `COc1ccc(C(=O)NNC(=S)NC(=O)c2ccccc2)cc1` the Potency was 6.57 µM (active).
With `CC(Cc1cccs1)NC(=O)c1cccc(Cl)c1` (stereo not given) the Potency was “inactive”.
In the case of `CCCCC(=O)NNC(=S)NC(=O)C(c1ccccc1)c1ccccc1`, the Potency is reported as “inactive”.
In the case of `COc1ccccc1CSc1nc2ccccc2[nH]1`, the Potency is reported as “inactive”.
With `O=C(CCN1C(=O)C2C3CCC(C3)C2C1=O)Nc1ccc(Cl)cc1Cl` (stereo not given) the Potency was 7.38 µM (active).
For `Cn1c(O)c(C=NCCN2CCNCC2)c(=O)n(C)c1=O`, the Potency was 9.28 µM (active).
In the case of `CC(Sc1nnc(CNC(=O)c2ccccc2F)n1C)C(=O)Nc1nccs1` (stereo not given), the Potency is reported as “inactive”.
With `Cn1c(C(=O)N2CCCC(C(=O)NCc3ccccc3)C2)cc2sccc21` (stereo not given) the Potency was “inactive”.
For `CN(C)S(=O)(=O)c1cccc(C(=O)OCC(=O)N2CCCC2=O)c1`, the Potency was “inactive”.
With `Cc1ccc(-c2cc(C(=O)NN)n[nH]2)o1` the Potency was “inactive”.
With `Nc1nonc1-n1nnc(C(=O)N/N=C/c2ccc(Cl)cc2)c1-c1ccc2c(c1)OCO2` the Potency was 0.0657 µM (active).
For `O=C(O)CCC(=O)N(Cc1ccccc1)Cc1ccccc1`, the Potency was “inactive”.
For `CCC(=O)Nc1ccc(Nc2nc(Cl)nc(Nc3ccc(NC(=O)CC)cc3)n2)cc1`, the Potency was “inactive”.
With `CCOC(=O)c1c(C)[nH]c(C(=O)OCC(=O)c2ccc(OC)cc2OC)c1C` the Potency was “inactive”.
For `CC(OC(=O)c1cc2ccccc2o1)C(=O)Nc1ccc(N2CCOCC2)cc1` (stereo not given), the Potency was “inactive”.
In the case of `Cc1nc2nc(SCC(=O)Nc3cccc(F)c3)[nH]c2cc1Br`, the Potency is reported as “inactive”.
For `COc1cc(N=Cc2c(O)c3ccccc3oc2=O)c(OC)cc1Cl`, the Potency was “inactive”.
In the case of `O=C(COC(=O)c1cnccn1)Nc1ccc(Cl)cc1C(F)(F)F`, the Potency is reported as “inactive”.
With `COc1ccc(-c2ccc3nnc(SCC(=O)Nc4ccc(NC(C)=O)cc4)n3n2)cc1` the Potency was “inactive”.
For `CCOC(=O)C1CCN(C(=O)Nc2ccc(Cl)cc2)CC1`, the Potency was “inactive”.
In the case of `COc1ccc(Nc2ccc([N+](=O)[O-])cn2)cn1`, the Potency is reported as “inactive”.
In the case of `CCCCC(c1nnnn1CS(=O)(=O)c1ccc(C)cc1)N1CCC(C(N)=O)CC1` (stereo not given), the Potency is reported as “inactive”.
With `CCOC(=O)N1CCC(C(N)=O)CC1` the Potency was “inactive”.
For `CCOC(=O)c1[nH]c2ccc(OC)cc2c1NC(=O)CCN1CCN(Cc2ccccc2)CC1`, the Potency was “inactive”.
In the case of `COc1cccc(/C=N\NC(=O)C2=NNC(=O)C2C)c1O` (stereo not given), the Potency is reported as 4.15 µM (active).
For `O=C(COc1ccc(Cl)cc1)Nc1ccc2oc(=O)ccc2c1`, the Potency was “inactive”.
With `CC(/C=C/c1ccco1)=N/NC(=O)C1COc2ccccc2O1` (stereo not given) the Potency was “inactive”.
In the case of `Cc1ccsc1C(=O)OCC(=O)Nc1cccc(F)c1`, the Potency is reported as “inactive”.
For `COc1cc(CC(=O)N2CCC(n3nccc3NC(=O)C3CC3)CC2)cc(OC)c1OC`, the Potency was “inactive”.
For `O=C(Nc1ccc(O)cc1)c1ccccc1O`, the Potency was “inactive”.
For `CC1(C)CC(=O)C(N=Nc2c(F)cccc2F)=C(O)C1`, the Potency was “inactive”.
With `CCC(=O)N(Cc1ccccc1)c1ccccn1` the Potency was “inactive”.
With `Cc1c(C(=O)N2CCOCC2)[nH]c2ccc(OCc3ccccc3)cc12` the Potency was “inactive”.
For `CCCc1cc(=O)[nH]c2nnc(SCC(=O)Nc3nnc(SCC)s3)n12`, the Potency was “inactive”.
In the case of `CCOc1ccc(OCC)c(NC(=O)C2CCN(S(=O)(=O)c3c(C)noc3C)CC2)c1`, the Potency is reported as “inactive”.
For `CCc1ccc(C(=O)NN=C2CCCCCC2)s1`, the Potency was “inactive”.
For `Cc1cc(C)nc(-n2nc(C)cc2NC(=O)c2ccc(F)cc2F)n1`, the Potency was 9.28 µM (active).
In the case of `CCCCCCOc1ccc(OC(=O)c2cccnc2)cc1`, the Potency is reported as “inactive”.
With `COc1cccc(CNC(=O)c2nnn(CC(=O)Nc3cc(Cl)ccc3C)c2N)c1` the Potency was 3.7 µM (active).
For `COc1ccc(C(C(=O)NC2CCCCC2)N(C(=O)CCl)c2ccccc2Cl)cc1` (stereo not given), the Potency was 0.294 µM (active).
With `COc1ccc(C(C(=O)NC(C)(C)C)N(C(=O)Cn2nnc3ccccc32)c2ccc(C(C)=O)cc2)cc1O` (stereo not given) the Potency was “inactive”.
In the case of `C=C(C)COc1ccc(-c2ncncc2-c2ccc(OC)cc2)c(O)c1`, the Potency is reported as “inactive”.
In the case of `CCOC(=O)c1c(NC(=O)c2ccc(N3CCOCC3)c([N+](=O)[O-])c2)sc(C)c1C`, the Potency is reported as “inactive”.
For `CCOC(=O)C1=C(c2ccccc2)NC(=O)NC1c1cc(OCC)c(O)c([N+](=O)[O-])c1` (stereo not given), the Potency was “inactive”.
For `CCN(Cc1ccncc1)C(=O)CCc1ccccc1`, the Potency was 13.1 µM (active).
For `CC(=O)N/C(=N/c1nc(C)cc(C)n1)Nc1ccc(F)cc1F`, the Potency was “inactive”.
For `CC1(C)CC(=O)C=C(c2ccc3ncccc3c2)C1`, the Potency was “inactive”.
For `CCSc1nc(O)c(C(c2cccc(OC)c2)c2c(O)nc(SCC)[nH]c2=O)c(=O)[nH]1`, the Potency was “inactive”.
For `O=S(=O)(NCC1CC1)c1ccc(F)c(Cl)c1`, the Potency was “inactive”.
In the case of `COc1ccccc1CNC(=O)CN1CCC(n2cnc3cc(F)ccc32)CC1`, the Potency is reported as “inactive”.
In the case of `CCOc1cc(/C=N/NC(=O)OC)ccc1OCCSc1ccc(Cl)cc1`, the Potency is reported as 10.4 µM (active).
In the case of `COc1ccc(CN(Cc2ccc(OC)cc2)C(=O)c2cccs2)cc1`, the Potency is reported as “inactive”.
With `Cc1n[nH]c(=O)c2c(NC(=O)CSc3ccccc3F)oc(C)c12` the Potency was “inactive”.
In the case of `Cc1ccc(-c2nc(CS(=O)(=O)CC(=O)NCc3ccc4c(c3)OCO4)c(C)o2)cc1`, the Potency is reported as 14.7 µM (active).
For `CN(C)c1ccc(C=C2C(=O)OC3(CCCC3)OC2=O)cc1`, the Potency was “inactive”.
For `COc1cccc(-c2nc(CS(=O)(=O)CC(=O)NCCc3ccc(OC)c(OC)c3)c(C)o2)c1`, the Potency was “inactive”.
For `O=C(O)CSCC(=O)Nc1ccc(C(F)(F)F)cc1`, the Potency was “inactive”.
For `CC1=C(C(=O)OCc2ccccc2)C(c2ccc(C(F)(F)F)cc2)NC(=O)N1CCCCCC(=O)O` (stereo not given), the Potency was 13.1 µM (active).
In the case of `O=C1CCN(CCCc2ccccc2)CCN1CCO`, the Potency is reported as “inactive”.
With `O=C(COC(=O)c1ccccc1C(=O)N1CCN(c2ccccc2)CC1)NCc1ccccc1` the Potency was “inactive”.
For `Cc1cccc(C)c1NC(=O)CSc1nnc(-c2ccccc2)n1Cc1ccc2c(c1)OCO2`, the Potency was “inactive”.
For `CCc1ccc(OCC(=O)OC(C)C(=O)NC2CC2)cc1` (stereo not given), the Potency was “inactive”.
For `COc1cccc(N(C(=O)C2COc3ccccc3O2)C(C(=O)NC2CCCCC2)c2ccc(O)cc2)c1` (stereo not given), the Potency was “inactive”.
In the case of `COc1ccc(-c2nc(SCC(=O)N3CCCC3)n[nH]2)cc1`, the Potency is reported as “inactive”.
For `COCCNC(=O)c1ccc2nc(Cc3ccc(OC)c(OC)c3)oc2c1`, the Potency was “inactive”.
For `NC(=O)c1cc(S(=O)(=O)N2CCCC2)ccc1OCc1ccc(F)cc1`, the Potency was “inactive”.
For `CC1CC(C)CN(S(=O)(=O)c2cccc3nonc23)C1` (stereo not given), the Potency was “inactive”.
With `NC1=NC[C@@H](Cc2ccc(O)cc2)N1CC1CCCCC1` the Potency was 2.33 µM (active).
In the case of `CCOc1cc(C(=O)N2CCc3cc(OC)c(OC)cc3C2)ccc1OC(F)F`, the Potency is reported as 5.86 µM (active).
In the case of `Cc1ccc(C)c(C(=O)COC(=O)Cn2[nH]c(=O)c3ccccc3c2=O)c1`, the Potency is reported as “inactive”.
With `CC(=O)NCC(=O)NC1CCCc2c1cnn2-c1ccccc1F` (stereo not given) the Potency was “inactive”.
For `C/C(CCC(=O)OC[C@H]1O[C@H](C#Cc2ccccc2)C=C[C@@H]1Oc1ccc(C)cc1)=N\OC[C@@H](O)[C@H]1O[C@@H]2OC(C)(C)O[C@@H]2[C@H]1O`, the Potency was 13.1 µM (active).
With `COc1ccc(-c2nc(CCNC(=O)c3ccc(Br)o3)cs2)cc1` the Potency was 8.28 µM (active).
In the case of `CC(C)C(NC(=O)C1CCC(C(C)(C)C)CC1)C(=O)NCCCN1CCCCC1` (stereo not given), the Potency is reported as 13.1 µM (active).

From PubChem BioAssay AID504834 (National Center for Advancing Translational Sciences (NCATS), 2011)
Potency is the fitted concentration of half-maximal effect.
